Source: PubChem (National Center for Advancing Translational Sciences (NCATS))
Sampled rows, rich in hits. Any-hit rate of the full collection: about 10%.
GPT2 inh: GPT2 alanine aminotransferase inhibition; Q8TD30; Recombinant GPT2, coupled pyruvate oxidase/HRP Amplex Red fluorescence; Potency, µM (top dose mostly 57.7 µM), inactives show at the top dose activity change, negative = inhibition, usual class: inhibitors; hit rate 0.25% among 100,000; AID 1671188; further: nearly all actives have a fitted effect of over 60% in size
Target sequence (Q8TD30 whole entry, looked up): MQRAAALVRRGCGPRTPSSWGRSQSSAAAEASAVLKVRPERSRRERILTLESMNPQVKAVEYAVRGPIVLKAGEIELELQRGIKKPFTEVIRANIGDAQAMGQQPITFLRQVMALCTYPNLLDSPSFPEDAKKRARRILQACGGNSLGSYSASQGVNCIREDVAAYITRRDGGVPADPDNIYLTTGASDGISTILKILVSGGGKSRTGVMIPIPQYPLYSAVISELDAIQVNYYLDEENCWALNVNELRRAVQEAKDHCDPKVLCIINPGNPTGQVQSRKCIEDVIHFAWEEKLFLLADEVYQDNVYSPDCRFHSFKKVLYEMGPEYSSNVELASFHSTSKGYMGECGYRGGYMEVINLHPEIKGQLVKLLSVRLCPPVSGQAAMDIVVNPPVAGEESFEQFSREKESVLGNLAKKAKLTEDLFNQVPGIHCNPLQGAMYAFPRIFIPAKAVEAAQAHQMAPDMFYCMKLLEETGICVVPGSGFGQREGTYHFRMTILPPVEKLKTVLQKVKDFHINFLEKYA
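Fluorescence read-out: pyruvate from GPT2 turnover coupled to pyruvate oxidase, HRP and Amplex Red (0.2mM ThPP, 0.2U/mL PO and HRP, 50uM Amplex final). Substrates 250uM a-KG, 2mM L-alanine; enzyme 10ng/uL; 30 min RT.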
NPR1 antag: blocks ANP-stimulated signaling of human Npr1 receptor; P16066; HEK293 hNpr1 GloSensor cGMP, ANP-stimulated luminescence; Potency, µM (highest dose often 46.3 µM), for the others: at the top dose activity change, negative = inhibition, hits mostly inhibitors; hit rate 1.6% among 76,000; calls by dose curve; further: nearly all actives have a fitted effect of over 60% in size
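Compound pre-incubated 30 min at room temperature on GloSensor-loaded HEK293 cells stably carrying hNpr1 and the pGS-40F cGMP biosensor. Stimulation uses hNppA at 0.1 nM final; luminescence is taken at baseline and 20 min post-agonist.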
Luciferase inh: Photinus pyralis luciferase inhibition | Potency, µM (highest dose often 115 µM), actives largely listed as inhibitors | P08659 | AID 1347043 | purified P. pyralis luciferase, luminescence, biochemical | hit rate 2.5% among 76,000; further: nearly all actives have a fitted effect of over 65% in size
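Purified 10nM P. pyralis luciferase with 10uM D-luciferin and 10uM ATP in 50mM Tris acetate pH 7.5, 10mM Mg acetate, 0.01% Tween-20, 0.05% BSA. qHTS titration; luminescence read by CCD imager.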
HEK cytotox: HEK 293 cell cytotoxicity; HEK 293 viability, ATP luminescence (CellTiter-Glo), 48-72 h; Potency, µM (series often up to 115 µM), for the others: top-dose activity change, negative = cytotoxicity, hits mostly inhibitors; hit rate 6.6% among 94,000; AID 1345083; further: nearly all actives have a fitted effect of over 60% in size
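CellTiter-Glo luminescence (cellular ATP) was read after 48 or 72 hr of compound exposure at 37 degree Celsius. Cells were HEK 293 plated at 250 cells/well.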
3T3 cytotox: kills NIH 3T3 cells; NIH 3T3 viability, CellTiter-Glo ATP luminescence, 48-72 h; Potency, µM (series often up to 96.7 µM), for inactives: at the top dose activity change, negative = cytotoxicity, actives largely listed as inhibitors; hit rate 4.3% among 94,000; AID 1345082; further: nearly all actives have a fitted effect of over 55% in size
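NIH 3T3 cells at 400 cells/well received 23 nL of compound by pintool and were incubated 48 or 72 h at 37 °C. Viability was read as ATP-coupled CellTiter-Glo luminescence.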
Starred values were filed as active, the others as inactive; i = inactive; ? = inconclusive; . = not tested or not shown; ! = not active in a repeat; [ ] = remark or other dose. Unless noted, the call rests on the fitted dose curve; in most records, active means well fitted curve in the direction sought with a large enough effect; inconclusive means small, poorly fitted or top-dose-only effect, or another doubt; inactive means no such curve, though single readings can be large; an effect the other way counts as inactive or inconclusive. On the % scale 0 is the no-effect control and ±100 the full control effect; potency means the concentration at half of the fitted maximal effect.

SMILES	GPT2 inh	NPR1 antag	Luciferase inh	HEK cytotox	3T3 cytotox
Cn1c(CCC(=O)N2CCOCC2)nc2cc(S(=O)(=O)N3CCCC3)ccc21	?	2%	i	1%	-13%
CN(C)CCN(C)[C@@H]1[C@H](O)[C@H](CO)O[C@@H]1CN(Cc1ccc(Cl)cc1)Cc1cccc(Cl)c1	-9%	?	i	?	28µM*
COc1cccc(-c2cc3c(ccn3C(C)C)c(C(=O)NCc3c(C)cc(C)[nH]c3=O)n2)c1	i	-1%	i	?	?
O=C(C1CCN(Cc2ccccc2-c2cccnc2)CC1)N1CCCC1	-5%[88.5 µM]	.	.	?	-23%[138 µM]
O=C(c1cccnc1)N1CCCC(n2cc(-c3nc(-c4ccccc4)no3)nn2)C1 (configuration not stated)	-15%	?	i	?	-40%
CNC(=O)c1cccc(-c2cnc3[nH]cc(CC(=O)Nc4ccccc4Cl)c3c2)c1	-15%[88.5 µM]	1%[70.6 µM]	?	89µM*	?
Cc1ccc(-c2cn3c(n2)CO[C@@H](CNC(=O)C2CCCC2)C3)cc1	0%[88.5 µM]	-12%[70.6 µM]	i	?	-31%[138 µM]
CC(C)(Oc1nn(Cc2cccc(Cl)c2)c2ccccc12)C(=O)NCCCN1CCCC1=O	-7%	-21%	i	?	?
Cc1noc(C)c1CN1CCNc2cc(Nc3cccnc3)ncc2C1	3%[88.5 µM]	-1%[70.6 µM]	i	?	-34%[138 µM]
COCCCN1C(=O)N(Cc2nncn2C(C)C)C(=O)C12CCNCC2	-11%	-1%	i	-29%	-20%
COCc1nc(-c2ccc(OC3CN(C(=O)NCc4ccccc4)C3)cc2)no1	i	?	i	?	-28%
CC(C)Oc1cccc(-c2nc(C(=O)NCc3ccco3)cs2)c1	-6%	-22%	?	?	?
O=C(CNC(=O)c1cccc(-c2ccc(C(F)(F)F)cc2)c1)NCCc1ccc(Cl)cc1	i	.	.	16µM*	-23%
COc1cccc(C(=O)N2CCC(N3C(=O)c4c(c(C)nn4-c4ccccc4)C3C)CC2)c1 (configuration not stated)	.	.	.	40µM*	?
COc1ccc(CCC(C)=O)cc1	i	.	.	.	.
O=C(NCc1ccc(Cl)cc1)c1cn2cc(-c3ccc(C(F)(F)F)cc3)sc2n1	3%	.	.	-4%	-10%
CCOc1cc(=O)n2c(c1C(=O)Nc1ccc(C(C)C)cc1)CCCC2	-4%	2%	i	-5%	4%
COc1ccccc1NC(=O)c1cc2c(s1)CN(C(C)C)C2	1%	-2%	i	-18%	-25%
COc1ccccc1CN1CCc2nc(C(=O)NCc3cccc(F)c3)oc2CC1	i	-3%[70.6 µM]	i	?	?
C#CCN1C(=O)[C@]2(C)[C@H](c3ccccc31)[C@@H](C(N)=O)CN2C(=O)c1cccc(OC)c1	-2%[27.3 µM]	.	.	?	-19%[46.1 µM]
COc1ccccc1Nc1ccnc(N2CCCC(C(=O)NCCc3ccccc3F)C2)n1 (configuration not stated)	-10%	.	.	35µM*!	?
O=C(Nc1ccc([C@@H](O)[C@H]2COCC(=O)N2Cc2ccccc2)cc1)c1ccc(F)cc1	-9%[88.5 µM]	-9%[70.6 µM]	i	100µM*	?
COc1ccc(C)cc1NC(=O)C1CC(=O)N(c2n[nH]c3cc(Br)ccc23)C1 (configuration not stated)	i	-19%	i	45µM*	?
COc1ccc2[nH]c3c(c2c1)CCNC31CCN(C(=O)c2ccc(OC)nc2OC)CC1	1%	3%	i	11µM*	-28%
Cc1ccc(-c2cccc(CN3CCCC3C(=O)N3CCCCC3)c2)cc1Cl (configuration not stated)	.	.	.	32µM*	32µM*
SMILES	GPT2 inh	NPR1 antag	Luciferase inh	HEK cytotox	3T3 cytotox
CCN1C(=O)CCN(S(=O)(=O)c2ccc3c(c2)CCC3)CC12CCOCC2	-14%	-2%	i	-6%	-23%
CC1(C(=O)NC2CCOCC2)CN(Cc2ccccc2)Cc2ccc(Nc3ccccc3)nc21 (configuration not stated)	-17%	-13%	i	?	32µM*
COc1ccc(NC(=O)c2cc3n(n2)CC(c2ccc4c(c2)OCO4)OC3)cc1 (configuration not stated)	i	11µM*	?	45µM*	?
COCc1cc(=O)n(CC(=O)Nc2cccc(Cl)c2)c(N2CCOCC2)n1	0%	-2%	i	-5%	-16%
CNC(=O)c1ccccc1Nc1cc(Nc2ccc(N3CCOCC3)cc2OC)ncc1C(F)(F)F	22µM*	.	.	.	.
CCOC(=O)C1CCN(C(=O)c2ccc3nc(-c4ccnc(Cl)c4)oc3c2)CC1	i	.	.	100µM*	100µM*
CCc1nn(-c2ccccc2)c(Oc2ccccc2OC)c1CCC(=O)NCC1CC1	i	-29%	i	?	?
c1ccc(-c2nc(-c3ccc(OC4CNC4)cc3)no2)cc1	i	?	4µM*	?	16µM*
Cc1ccc(C2=NC3(CCN(C(=O)c4ccsc4)CC3)ON2)cc1	i	-12%	40µM*	-16%	-9%
COc1ccc2[nH]c3c(c2c1)CCNC31CCN(C(=O)C2CCOCC2)CC1	i	5%	i	-18%	-23%
O=C(O)Cn1nc2c(cc1=O)CCCC2	2%	1%	i	-4%	i
CNC(=O)c1cccc(-c2cnc3[nH]cc(CC(=O)NCC(C)C)c3c2)c1	-6%[88.5 µM]	1%[70.6 µM]	i	?	35µM*
COC1CCC12CCN(C(=O)CCc1ccccc1)CC2 (configuration not stated)	2%	2%	i	-41%	-16%
CN(C)C(=O)c1ccc(-c2cnc3[nH]cc(CC(=O)N4CCOCC4)c3c2)cc1	i	-2%[70.6 µM]	i	?	?
Cn1c(C(=O)NCCc2cnc[nH]2)nc2nc(-c3ccccc3)c(Cl)cc21	i	-13%[70.6 µM]	?	?	28µM*
CCc1cc(=O)n(CC(=O)N2CCN(c3ccccc3F)CC2)c(N2CCOCC2)n1	i	-24%	i	40µM*	?
c1ccc(CO[C@H]2COCCN(c3nc4ccccc4s3)C2)cc1	-10%[88.5 µM]	-4%[70.6 µM]	?	112µM*	?
O=[S+]1([O-])NCC2(CCN(Cc3ccccc3C(F)(F)F)CC2)Nc2ccccc21	-7%	6%	i	?	i
COC(=O)[C@@H]1Cc2ncn(Cc3ccc(OC)cc3)c2CN1S(=O)(=O)c1ccc(F)cc1	?	3%	i	-5%	79µM*
